# Most compounds without a hit are left out; they make up all but 10% or so of the library.
# BAZ2B inh = inhibitors of human BAZ2B bromodomain; Potency, µM (series often up to 114 µM), without a hit: top-dose activity change, negative = inhibition, actives largely listed as inhibitors; Q9UIF8; 360,000 compounds, 4.4% hits; AlphaScreen BAZ2B-H3K14Ac peptide displacement; further: potency means the concentration at half of the fitted maximal effect; on the % scale 0 is the no-effect control and ±100 the full control effect; nearly all actives have a fitted effect of over 60% in size
#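 BAZ2B (50 nM) with biotin-H3(5-23)K14Ac peptide (50 nM) in PBS pH 7.4, 0.01% Tween-20, preformed 30 min, then compound 30 min at room temperature; top concentration 110uM. AlphaScreen streptavidin donor/nickel chelate acceptor beads (10 ug/mL final), 20 min dark, signal read.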
# G9a block = blocks human histone lysine methyltransferase G9a | G9a H3K9 monomethylation, AlphaScreen, 2 h | Potency, µM (top dose mostly 102 µM), for the others: at the top dose activity, negative = inhibition, actives largely listed as inhibitors | 350,000 compounds, 8.8% hits | Q96KQ7; further: potency means the concentration at half of the fitted maximal effect; on the % scale 0 is the no-effect control and ±100 the full control effect; nearly all actives have a fitted effect of over 75% in size
#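 Compounds were preincubated with 20 nM G9a for 15 min, after which biotinylated H3K9 peptide (500 nM) and SAM (20 uM) started a 2 h room-temperature reaction. Monomethylated product was quantified by antibody-based AlphaScreen chemiluminescence.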
# Six1-Eya2 inh = Six1/Eya2 interaction inhibition; activity change, % (concentration not given with the values); AID 651725; AlphaScreen GST-Six1/His-Eya2 binding, biochemical; hits give low values; 360,000 compounds, 0.56% hits; in the data active means activity change below about -65%; inconclusive means mostly about -30% to -63%; further: on the % scale 0 is the no-effect control and ±100 the full control effect
#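 GST-Six1 + His-Eya2 (5X stock: 250/500 nM); Tris pH 8.0, 300 mM NaCl, 0.05% BSA, 0.02% Tween 20; GSH donor/Ni acceptor beads; 1 h 37 °C dark; AlphaScreen readout.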
# HP1b binding inh = HP1-beta chromodomain-methylated histone interaction inhibition; P83916; AlphaScreen HP1-beta / biotin-H3K9me3 peptide binding; Potency, µM (series often up to 114 µM), for the others: at the highest dose activity change, negative = inhibition, actives largely listed as inhibitors; 390,000 compounds, 0.56% hits; AID 540317; further: potency means the concentration at half of the fitted maximal effect; nearly all actives have a fitted effect of over 70% in size
#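 Compound inhibition of the preformed complex between 50 nM HP1-beta and 50 nM biotinylated H3K9me3 peptide was read by AlphaScreen. Buffer was PBS pH 7.4 with 0.01% Tween-20. Incubations ran 30 min at room temperature, with 10 ug/mL donor/acceptor beads.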
# CtBP-E1A blk = blocks the CtBP interaction with E1A | AlphaScreen GST-E1A/His-CtBP binding, 1536-well; hits give low values | activity change, % (concentration not given with the values) | 340,000 compounds, 0.49% hits; in the data active means activity change below about -65%; inconclusive means mostly about -30% to -63%; further: on the % scale 0 is the no-effect control and ±100 the full control effect
#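 Homogeneous bead-based format: GST-tagged E1A captured on glutathione donor beads, His-tagged CtBP on nickel acceptor beads; compounds precede bead addition by 2 h at 37 °C.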
# JMJD2A Tudor inh = JMJD2A Tudor domain (human) inhibition | Potency, µM (highest dose often 114 µM), inactives show top-dose activity change, negative = inhibition, most hits filed as inhibitors | O75164 | AlphaScreen JMJD2A-Tudor / H3K4me3 peptide binding | 390,000 compounds, 4.4% hits; further: potency means the concentration at half of the fitted maximal effect; on the % scale 0 is the no-effect control and ±100 the full control effect; nearly all actives have a fitted effect of over 50% in size
# * hit, by the source's call; ? = inconclusive; nt = no result given; [ ] = remark or other dose. Unless noted, the call rests on the fitted dose curve; in most records, active means well fitted inhibition curve with a large enough effect; inconclusive means small, poorly fitted or top-dose-only effect; inactive means no such curve, though single readings can be large or run the other way.
SMILES,BAZ2B inh,G9a block,Six1-Eya2 inh,HP1b binding inh,CtBP-E1A blk,JMJD2A Tudor inh
O=S(=O)(c1cccs1)N1CN(CC2CCCO2)c2nc3ccccc3nc21 (stereo not given),-5%,?,-1,13%,1,-24%
COC(=O)CC1C(=O)NCCN1C(=S)NC(=O)c1ccccc1[N+](=O)[O-] (stereo not given),-29%,?,-9,6%,9,?
Cc1c(C(=O)NCc2ccccc2)sc2nc3n(c(=O)c12)CCC3,-38%,?,nt,-6%,nt,-28%
CC1CCCN(CCOc2cccc(Oc3ccccc3)c2)C1 (stereo not given),56µM*,8.9µM*,-14,?,7,22µM*
Cc1ccc(S(=O)(=O)N(CC(=O)Nc2ccc(C)cc2C)C(=O)N2CCN(C)CC2)cc1,-5%,-4%[2.33 µM],3,13%,4,-3%
CC(C)(c1ccccc1)c1ccc(OCc2ccc(C(=O)O)o2)cc1,-36%,?,-10,-6%,-2,?
O=C(Nc1ccccc1C(=O)NCCN1CCOCC1)c1ccco1,-4%,50µM*,6,19%,3,0%
COc1cccc(C(=O)CSc2nccn2C)c1,-9%,50µM*,-3,5%,-1,-10%
COc1ccc(-c2coc3c(OC)c(OC)cc(O)c3c2=O)cc1,nt,-25%[2.33 µM],nt,nt,nt,nt
O=S(=O)(c1ccc(Cl)cc1)N1CCN(C2CCN(Cc3ccccc3)CC2)CC1,0%,-6%,0,4%,-4,-20%
COc1ccc2c(c1)sc(=N)n2C,-16%,20µM*,-4,32%,1,8%
COc1ccccc1NC(=O)Cc1nnc(SCC(=O)Nc2ccccc2F)n1C,0%,8%[59 µM],14,-14%,4,11µM*
CC(/C=C/c1ccc(N(C)C)cc1)=N/N=C1/NC(=O)CC(C(=O)Nc2ccc(Cl)cc2)S1 (stereo not given),?,32µM*,?,-17%,?,?
O=C(Cc1c[nH]c2ccccc12)Nc1nc2ccccc2[nH]1,-30%,79µM*,-2,-7%,2,?
COc1ccc(NC(=O)CSc2nc(-c3cccc(C)c3)[nH]c2-c2ccccc2)cc1OC,22µM*,?,nt,-14%,nt,?
Cc1nnc(SC2CC(=O)N(c3ccccc3)C2=O)s1 (stereo not given),2%,8.9µM*,3,-7%,0,12%
CN1/C(=C/c2cccc[n+]2C)Sc2ccccc21,?,25µM*,-2,47%,3,?
CC1(C)CC(=O)c2sc(NS(=O)(=O)Cc3ccccc3)nc2C1,4%,11µM*,4,-13%,2,-28%
COc1ccc(NC(C)=O)cc1CNC(=O)COc1c(C)c(C)cc(C)c1C,-7%,20%[59 µM],2,6%,23,-11%
Cc1nc(CC(=O)Nc2ccc(N(C)C)cc2)cs1,?,14µM*,nt,13%,nt,?
CN(Cc1cccs1)C(=O)CSc1nc(N)cc(N)n1,nt,-1%,-3,11%,-3,79µM*
Cc1cccn2cc(-c3c[nH]c4ccccc34)nc12,-32%,?,-16,-19%,-2,?
CCN(CC)S(=O)(=O)c1ccc2nc(CCl)[nH]c2c1,-19%,50µM*,17,64%,-15,-24%
CCOC(=O)Cc1csc(NC(=O)c2sc3nc4cc(C)ccc4cc3c2N)n1,13%,71µM*,13,3%,7,40µM*
CC(C)OCCCn1c(=O)c2ccccc2n2c(-c3ccccc3)nnc12,50µM*,?,nt,5%,nt,50µM*
SMILES,BAZ2B inh,G9a block,Six1-Eya2 inh,HP1b binding inh,CtBP-E1A blk,JMJD2A Tudor inh
O=C(N=Nc1c(O)[nH]c2ccc(Br)cc12)c1ccccc1-n1cccc1,32µM*,25µM*,?,?,?,16µM*
COc1cc(C(=O)Nc2nnc(SCC(=O)NCC3CCCO3)s2)cc(OC)c1OC (stereo not given),?,71µM*,-3,42%,1,-8%
O=C(O)CCc1nn2c3ccccc3n(CCO)c2nc1=O,-8%,?,5,22%,9,-14%
COc1ccc(OC)c(NC(=O)N2CCC3(CC2)Oc2ccccc2C(=O)N3Cc2ccccc2F)c1,-35%,?,nt,-8%,nt,?
Cc1cccc(N2CCN(C(=O)C3CCN(C(=O)c4cc5sccc5n4C)CC3)CC2)c1C,22µM*,?,nt,-21%,nt,?
Cc1ccc(C)c(-n2c(-c3csc(C)c3C)n[nH]c2=S)c1,-30%,?,-16,15%,-1,25µM*
O=C(c1ccccc1Cl)n1nc(-c2ccco2)nc1NCc1cccs1,-4%,-31%[59 µM],nt,14%,nt,-10%
COc1ccc2oc(=O)cc(CN3CCN(C(=O)c4ccccc4F)CC3)c2c1,-2%,-4%[59 µM],nt,?,nt,-18%
CNc1cc(C(F)(F)F)nc(-c2ccccn2)n1,-1%,13%[59 µM],-2,31%,-3,?
O=C(Cn1cc(C(=O)C(F)(F)F)c2ccccc21)N1CCCCCC1,1%,-2%[59 µM],nt,18%,nt,-7%
O=C(O)C(Cc1c[nH]c2ccccc12)N1C(=O)C2C3c4ccccc4C(c4ccccc43)[C@@H]2C1=O (stereo not given in full),-27%,50µM*,-1,10%,-1,-21%
CC(=O)Nc1ccc(C(=O)N2CCCCC2c2cc(C(=O)NC(C)C)no2)cc1 (stereo not given),nt,nt,6,nt,10,nt
Nc1ccc(N2CCCCC2)c(Cl)c1,-26%,45µM*,-3,-32%,-2,-34%
O=C(O)C1CCN(Cc2ccccn2)CC1,?,25µM*,2,-20%,-24,?
Cc1c(C#N)c(=O)c(-[n+]2ccccc2)c([S-])n1-c1ccc(Cl)cc1,-17%,?,-2,42%,9,?
COc1ccc(-c2cc(C(=O)Nc3cccc(O)c3)on2)cc1OC,?,14µM*,nt,-9%,nt,?
CCC(Sc1nc2ccccc2o1)C(=O)O (stereo not given),4%,?,4,34%,7,-10%
CNC[C@H]1OCc2ccccc2-c2ccccc2C(=O)N([C@@H](C)CO)C[C@H]1C,nt,nt,4,nt,5,nt
NC(=O)c1c(NC(=O)C2CC=CCC2C(=O)O)sc2c1CCCCC2 (stereo not given),?,8.9µM*,-21,?,0,56µM*
O=C(CSc1ncc(-c2ccc(F)cc2)[nH]1)N1CCCCC1,?,45µM*,0,13%,2,-26%
Cc1ccc(N(C(=O)Cn2nnc(-c3ccc(F)cc3)n2)C(CC(C)C)C(=O)NCC2CCCO2)cc1 (stereo not given),1%,13%[0.0925 µM],-2,8%,-5,-24%

# Screening results deposited in PubChem by National Center for Advancing Translational Sciences (NCATS).
